Measured potencies and affinities stand elsewhere. Active and inactive are the calls of the source.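 The calls were made as follows: active = signal-lowering compounds whose fitted half-maximal concentration is at or below twice the top tested dose in every run; inconclusive = runs disagree, flat 30 to 70% inhibition, or poor curve fit; inactive = the rest.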
target: Protein S100-A4 (Homo sapiens) (UniProt P26447); experiment: S100A4-myosin IIA binding inhibitor potency, dose response, biochemical, fluorescence polarization, cherry-picked hits (AID 687001); conditions: FP, S100A4/TAMRA-myosin IIA peptide binding; series mostly up to 11 µM; activity change, negative = inhibition: at the top concentration;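 also: 0% = DMSO neutral control wells and -100% = TFP positive control wells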
Sequence (P26447 whole entry, looked up): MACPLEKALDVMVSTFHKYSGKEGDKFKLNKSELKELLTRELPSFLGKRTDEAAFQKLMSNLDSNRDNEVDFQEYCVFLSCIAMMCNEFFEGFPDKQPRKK

Activity change, negative = inhibition, inactive:
CCN(C[C@H]1[C@H](c2ccccc2)[C@H](CO)N1C(C)=O)C(=O)c1ccccn1 3.97%
CCn1c(=S)sc2c(=O)n(CC(=O)Nc3ccc(C(C)=O)cc3)c(C)nc21 17.8%
O=C(C[C@H]1CC[C@@H]2[C@H](COC[C@@H](O)CN2C(=O)Nc2ccc(F)cc2)O1)NCCc1ccccc1 7.77%
CC(=O)Nc1ccc2nsnc2c1 -2.33%
Cc1oc(-c2ccccc2Cl)nc1CSCC(=O)O 6.41%
COc1ccc(CN(C)C[C@@H]2Oc3ccc(NS(=O)(=O)c4ccccc4)cc3CC(=O)N([C@H](C)CO)C[C@H]2C)cc1 1.64%
Cc1ccc(S(=O)(=O)NCCC(=O)NCc2ccccn2)cc1 2.35%
CC(C)C[C@H]1CN(CCCC[C@@H]2CNC(=O)C(=O)N2Cc2ccccc2)C(=O)C(=O)N1Cc1ccccc1 -0.618%
O=C(CCCN1C(=O)C2CC=CCC2C1=O)Nc1ccccc1F (centres undefined) -3.43%
COc1ccc(CN(C)C[C@H]2OCCCC[C@@H](C)Oc3ccc(NC(=O)Nc4ccc5c(c4)OCO5)cc3C(=O)N([C@H](C)CO)C[C@H]2C)cc1 -2.45%
CCC(=O)N1[C@@H]2c3ccc(-c4ccncc4)c(=O)n3C[C@H]1[C@H](CO)[C@H]2C(=O)NC1Cc2ccccc2C1 0.367%
C[C@H](NC(=O)C[C@@H]1C[C@@H]2c3cc(NC(=O)Nc4ccc(C(F)(F)F)cc4)ccc3O[C@@H]2[C@@H](CO)O1)c1ccccc1 0.731%
CSCCC(NC(=O)c1ccccc1Cl)C(=O)NCC(c1cccs1)N(C)C (centres undefined) -5.64%
C[C@@H]1CCCCO[C@H](CN(C)C(=O)NC2CCCCC2)[C@@H](C)CN([C@@H](C)CO)C(=O)c2cc(NC(=O)Nc3ccc(C(F)(F)F)cc3)ccc2O1 21.9%
